Results on 40 molecules are retold here after PubChem BioAssay (EPA / NIEHS).

Structures are written as SMILES. Inconclusive results are not listed. Active and inactive are the calls of the source. Rule for the calls: active = hit-call score of the fitted dose curve at least 0.9, where 1 is the maximum; inconclusive = response in the unintended direction; inactive = score below 0.9.

The test deals with human Peroxisome Proliferator-activated Receptor alpha (PPARa), PPARA (gene 5465) (UniProt Q07869). Description: ATG_PPARa_TRANS: Attagene TRANS-FACTORIAL HepG2 Assay for human Peroxisome Proliferator-activated Receptor alpha (PPARa) (AID 2283001).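 For AC50: potency for gain of reporter signal over DMSO so agonist or activator.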 As for the experimental part: ATG_TRANS is a cell-based, multiplexed-readout assay that uses HepG2, a human liver cell line, with measurements taken at 24 hours after chemical dosing in a 24-well plate.ATG_PPARa_TRANS is one of 30 assay component(s) measured or calculated from the ATG_TRANS assay. It is designed to make measurements of mRNA induction, a form of inducible reporter, as detected with fluorescence intensity signals by Reverse transcription polymerase chain reaction (RT-PCR) and Capillary electrophoresis technology.Data from the assay component ATG_PPARa_TRANS was analyzed into 1 assay endpoint. This assay endpoint, ATG_PPARa_TRANS, was analyzed in the positive analysis fitting direction relative to DMSO as the negative control and baseline of activity. Using a type of inducible reporter, measures of mRNA for gain-of-signal activity can be used to understand the reporter gene at the transcription factor-level as they relate to the gene PPARA. Furthermore, this assay endpoint can be referred to as a primary readout, because this assay has produced multiple assay endpoints where this one serves a reporter gene function. To generalize the intended target to other relatable targets, this assay endpoint is annotated to the nuclear receptor intended target family, where the subfamily is non-steroidal.
human Peroxisome Proliferator-activated Receptor alpha (PPARa), PPARA (gene 5465), sequence (Q07869 whole entry, looked up): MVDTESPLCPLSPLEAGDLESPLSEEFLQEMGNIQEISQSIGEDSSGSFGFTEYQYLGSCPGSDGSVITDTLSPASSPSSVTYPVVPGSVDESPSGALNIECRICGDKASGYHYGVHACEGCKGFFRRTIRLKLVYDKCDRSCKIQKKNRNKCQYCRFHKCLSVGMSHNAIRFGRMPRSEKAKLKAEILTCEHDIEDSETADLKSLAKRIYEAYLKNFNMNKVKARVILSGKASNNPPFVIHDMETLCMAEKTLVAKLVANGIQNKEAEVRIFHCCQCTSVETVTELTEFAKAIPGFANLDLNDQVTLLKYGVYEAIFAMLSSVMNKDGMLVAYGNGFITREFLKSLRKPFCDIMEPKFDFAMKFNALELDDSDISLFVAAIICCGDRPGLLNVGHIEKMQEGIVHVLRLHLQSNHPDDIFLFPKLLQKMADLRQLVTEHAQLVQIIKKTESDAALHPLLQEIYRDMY
Human liver HepG2 cells are transiently transfected with multiple reporter transcription units (MRTUs) in 6-well plates using FuGene 6 reagent (Roche; 3 ml FuGene/1 mg DNA). The MRTU constructs are regulated by a cis-regulating element (promoter). […] A major difference between the CIS and TRANS system is that in CIS activities of endogenous TFs are measured, whereas the TRANS assay evaluates changes in activities of exogenous, chimeric NR-Gal4 proteins. […] At the end of 24 hour incubation, total RNA was isolated using TriZol reagent (Invitrogen). The isolated RNA is then reverse-transcribed using oligo(dT) primer and Mo-MLV reverse transcriptase (Invitrogen) with DNAse I (Ambion) treatment for 30 min. The one-tenth of the produced cDNA was amplified by PCR using Taq DNA polymerase (Invitrogen) and two reporter sequence-specific primers. The PCR products were fluorescently labeled by primer extension with 6-arboxyfluorescein (6-FAM) 5'-labeled reporter sequence-specific primer (2 min at 95 C, 20 s at 68 C and 10 min at 72 C) and these products were digested with 5U of HpaI (New England Biolabs) for 2h at 37 C. The fragments were purified using Qiaquick PCR columns (Qiagen), analyzed on an ABI 3130xL genetic analyzer (Applied Biosystems) with peak positions identified by using a set of X-rhodamine (ROX)-labeled MapMarker1000 molecular weight standards (BioVentures). The raw capillary electrophoresis data was processed using Attagraph software (Attagene).
Consider `CCC(=O)OC(C)(C)C1CC=C(C)CC1` (stereo not given), for which the molecule was called inactive.

Take `CC/C(=C(\c1ccccc1)c1ccc(OCCN(C)C)cc1)c1ccccc1`: the molecule was classed as inactive.

Regarding `O=Cc1ccccc1O`, the result was inactive.

In the case of `CCC(C)C1CCCCC1=O` (stereo not given), the outcome was inactive.

Consider `NNC(=O)OCc1ccccc1`, for which the call was inactive.

One may read the AC50 as the concentration at which the activity in the assay is half-maximal. Regarding `C=CCOC(=O)/C=C\C(=O)OCC=C`, the AC50 was 27.5 µM (active).

Turning to `C=CC(=O)OCCCCCC`, the outcome was inactive.

For `CCC(C)COC(=O)CC(C)C` (stereo not given), the molecule was called inactive.

For `CCCCCCCCCCCCOC(C)=O`, the molecule was called inactive.

In the case of `CC/C=C\CCOC(C)OCC` (stereo not given), the molecule was called inactive.

On to `CC1=CC[C@@H](C(C)(C)O)CC1`, for which the result was inactive.

As for `OCCN1CCOCC1`, the call was inactive.

Take `CC(=O)Nc1cc(S(=O)(=O)O)cc2cc(S(=O)(=O)O)c(N=Nc3ccccc3)c(O)c12`: the molecule was classed as inactive.

On to `CC(=O)c1ccc2ccccc2c1`, for which the outcome was inactive.

With `c1ccc2scnc2c1`, the molecule was classed as inactive.

As to `CCCCCC1CCC(=O)O1` (stereo not given), the result was inactive.

Regarding `O=C(O)c1cc2ccccc2cc1O`, the outcome was inactive.

On to `CCCC[N+](C)(CCCC)CCCC`, for which the molecule was classed as inactive.

For the molecule `S=c1[nH][nH]c(=S)s1`, the result was inactive.

On to `CCCCOC(=O)C(C)OC(=O)CCC` (stereo not given), for which the call was inactive.

Turning to `Cc1ccccc1S`, the molecule was classed as inactive.

Take `CCOC(=O)CCCCCCCCC(=O)OCC`: the outcome was inactive.

Take `CC(C)N1C(=O)c2ccccc2C1=O`: the call was inactive.

For `CCCCCCCCCCCCCC(=O)OCC`, the molecule was classed as inactive.

For the molecule `O=C1CCCCCCCCCCCC(=O)OCCO1`, the AC50 was 54.3 µM (active).

Take `ClCCOCCOCCCl`: the molecule was classed as inactive.

Take `CC(C)Cc1ccccc1`: the molecule was classed as inactive.

Consider `CN(C)CCC=C1c2ccccc2CCc2ccccc21`, for which the molecule was called inactive.

For the molecule `CC(O)COCC(C)O` (stereo not given), the call was inactive.

As for `C=C(C)C(=O)OCCN(C)C`, the outcome was inactive.

`N#CCCCC(C#N)CCC#N` (stereo not given): the molecule was classed as inactive.

As for `CCCCCCCCSCc1cc(C)c(O)c(CSCCCCCCCC)c1`, the molecule was classed as inactive.

Turning to `CCC(=O)OC/C=C(\C)CCC=C(C)C`, the call was inactive.

As for `CCCCCCC(C)O` (stereo not given), the molecule was called inactive.

Regarding `CCCOC(=O)CC`, the result was inactive.

For `CCCCCC1C(=O)CCC1CC(=O)OC` (stereo not given), the molecule was called inactive.

As for `CC(=O)c1cccnc1`, the molecule was classed as inactive.

`CN(C)c1ccc(C=O)cc1`: the molecule was called inactive.

For the molecule `c1ccc(Sc2ccccc2)cc1`, the molecule was classed as inactive.

Consider `[O-]/[N+](=N\O)c1ccccc1`, for which the call was inactive.
